A short description of test [1]: AP1 Signaling Pathway (AID 357; active = well fitted curve in either direction with a large enough effect, not every such curve was filed as active;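 also: ME-180 reporter cells stimulated with EGF at its EC50 level; % is scaled to controls: 0 for no effect and ±100 for the full control effect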). In short, it runs like this:
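AP-1-bla ME-180 cells, Opti-MEM + 0.5% dialyzed FBS, plated overnight 37 °C. Cpd titration + EC50 EGF, 5 h 37 °C. CCF4 2.5 h RT; ex 405, em 460/530 ratio → %activity, AC50.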

A short description of test [2]: NFAT Signaling Pathway (AID 444; active = well fitted curve in either direction with a large enough effect, not every such curve was filed as active;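 also: carbachol stimulus at about its EC50 of 1 µM final; % is scaled to controls: 0 for no effect and ±100 for the full control effect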). The settings on record: Jurkat NFAT-bla M1, carbachol, beta-lactamase ratio, 5 h; at 17.2 µM (top of the series). In short, it runs like this:
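Jurkat cells carrying an NFAT-driven β-lactamase reporter and co-transfected muscarinic M1 receptor were treated with compound plus carbachol (1 uM final, an EC50 level) for 5 h at 37 °C. CCF4 loading followed for 1 h at RT; 460/530 nm ratio gave %activity.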

Test [3] can be described thus: Stat Signaling Pathway (AID 446; active = well fitted curve in either direction with a large enough effect, not every such curve was filed as active;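 also: ME-180 cervical cancer cells given 40 pM IL-6 alongside compound; SIE-controlled beta-lactamase reporter measured as 460/530 nm FRET emission ratio; % is scaled to controls: 0 for no effect and ±100 for the full control effect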). In short, it runs like this: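 Emission at 460 and 530 nm (excitation 405 nm) reports SIE-controlled beta-lactamase in ME-180 cells. Cells received compound with 40 pM IL-6 for 5 hrs at 37 C; data scaled between 300 pM IL-6 and 125 nM JAK-inhibitor controls.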
The target of test [4] is Glucocorticoid receptor (Homo sapiens) (UniProt P04150). Kind of test: GR-GFP Redistribution (AID 450;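 active = compounds whose dose series gives a full or clear partial fitted curve of increased nuclear translocation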; also: potency is read from the fitted curve at half-maximal effect). Conditions: U2OS GR-GFP nuclear translocation, laser cytometry, 2 h.
Test [5] shares this target. Kind of test: GR-EFC Redistribution (AID 451; calls by dose curve; also: potency is read from the fitted curve at half-maximal effect). Conditions: CHO-K1 GR-EFC translocation, beta-gal luminescence, 2 h. In short, it runs like this: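 CHO-K1 cells stably expressing nuclear-localized β-gal enzyme acceptor and GR fused C-terminally to the enzyme donor fragment; ligand-driven nuclear translocation restores β-gal by complementation. Compounds titrated up to 46 uM final, 2 h at 37 °C; luminescence read.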

The target of test [6] is Mitogen-activated protein kinase 10 (Mus musculus) (UniProt Q61831). Kind of test: JNK3 AlphaScreen Assay (AID 530; active = well fitted curve in either direction with a large enough effect, not every such curve was filed as active;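 also: kinase came from lysate of stimulated human HepG2 cells; signal reports phosphorylation of biotinylated GST-cJun 1-79 at Ser73 with 10 µM ATP; % is scaled to controls: 0 for no effect and ±100 for the full control effect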). Summed up: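 Biotinylated GST-cJun(1-79) served as substrate for JNK3 in HepG2 lysates stimulated with IL-1beta and TNF-alpha. ATP was 10 uM final, pH 7.6. Ser73 phosphorylation was quantified by AlphaScreen (680 nm excitation).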
For orientation: Bead proximity is the source of the signal in Alpha formats.

In test [7] the target is 3',5'-cyclic-AMP phosphodiesterase 4B (Homo sapiens) (UniProt Q07343). In words: qHTS Assay for Inhibitors of PDE-IV (AID 607; active = well fitted activation curve with a large enough effect in the main read-out, with a control signal flat, not every such curve was filed as active; also: % of control where 0% means no effect). Summed up:
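The readout is membrane depolarisation from a cAMP-sensing CNG channel, detected with a potential dye at ex 535/em 590. Cells were HEK293-derived (endogenous PDE-IV) at 1000 cells/well, titrated up to 22.9 uM final.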
For orientation: In qHTS, concentration-response curves come from the screen itself.

Test [8] can be described thus: qHTS Assay for Lipid Storage Modulators (AID 1519; calls by dose curve). Conditions: Drosophila S3 cells, BODIPY lipid droplet/cell ratio, laser cytometry, cells loaded with oleic acid. In short, it runs like this: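 Cells seeded at 5,000 per well were treated with compounds over a concentration series and loaded with oleic acid (400 uM, as added). Lipid droplet fluorescence (488 nm excitation, 500-530 nm channel) was read by laser-scanning cytometry and normalized to 20 uM Triacsin C.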

In test [9] the target is Luciferin 4-monooxygenase (Photinus pyralis) (UniProt P08659). Kind of test: Biochemical firefly luciferase enzyme assay for NPC (AID 624030).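 Also: purified P. pyralis luciferase at 10 nM with luciferin and ATP substrate; 0% = DMSO and -100% = full luciferase inhibition by PTC124 control; nearly all actives have a fitted effect of over 70% in size.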 In short, it runs like this: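 Counter-screen for direct inhibition of the luciferase enzyme by approved-drug library compounds, run at 10 nM enzyme in 50 mM Tris acetate (final). Luminescence was read within 5 min of enzyme-buffer addition and normalized to PTC124 versus DMSO (0%).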

Test [10] in a line: qHTS profiling for inhibitors of Plasmodium falciparum proliferation (AID 504749).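 Also: 0% = DMSO vehicle and full inhibition = artemisinin control; nearly all actives have a fitted effect of over 60% in size.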 Conditions: P. falciparum in erythrocytes, SYBR Green DNA, 72 h. Summed up:
(§1)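 Fluorescence of SYBR Green-bound parasite DNA, read at 485/535 nm, served as the growth measure. Infected erythrocytes were cultured with compound 72 h; artemisinin (0.29 uM) and DMSO wells defined the normalization range.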

The subject of a further test is ATS189. Described as above. The settings on record: P. falciparum in erythrocytes, SYBR Green DNA, 72 h; series mostly up to 28.7 µM. Summed up:
as §1

A further test relates to DFO2036. The description is as above. Conditions: P. falciparum in erythrocytes, SYBR Green DNA, 72 h; series mostly up to 28.7 µM. In short, it runs like this: as §1
Test [11] addresses Cytochrome P450 1A2 (Homo sapiens) (UniProt P05177). Kind of test: p450-cyp1a2 (AID 410; calls by dose curve; also: potency is read from the fitted curve at half-maximal effect). In short, it runs like this:
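Read-out is luminescence from luciferin produced by CYP1A2 demethylation of Luciferin-ME (100uM, at Km). Detection reagent stopped the 60 min NADPH-dependent reaction; signals were normalized to 57 uM furafylline.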

For test [12], the target named is Ubiquitin carboxyl-terminal hydrolase 1 (Homo sapiens) (UniProt O94782). Kind of test: Inhibitors of USP1/UAF1: Pilot qHTS (AID 504865). Also: nearly all actives have a fitted effect of over 35% in size. Also: potency is read from the fitted curve at half-maximal effect. Summed up: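 Kinetic fluorescence assay: 1nM USP1/UAF1, 15 min compound preincubation, then 150nM Ub-Rho; 480/540 nm.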
Test [13] deals with Cytochrome P450 3A4 (Homo sapiens) (UniProt P08684). Kind of test: qHTS Assay for Inhibitors and Substrates of Cytochrome P450 3A4 (AID 884). Also: % is scaled to controls: 0 for no effect and ±100 for the full control effect; nearly all actives have a fitted effect of over 50% in size. Summed up:
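Luminescent readout of luciferin produced by CYP3A4 (20 nM) dealkylation of Luciferin-PPXE, 25 uM (its KM). NADPH-driven reaction ran 60 min at RT after 10 min compound preincubation; data scaled to 57 uM ketoconazole as 100% inhibition.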

Test [14] can be described thus: Confirmation and Secondary Assay for Modulators of Hemoglobin Beta Chain Splicing at IVS2 654 locus (AID 910).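 Also: per-well total GFP intensity by laser scanning cytometry after 2-day treatment; % of control where 0% means no effect.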 Summed up:
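HeLa cells stably carrying EGFP interrupted by mutant beta-globin IVS2-654 intron (CMV-driven) were treated with compound for 2 days at 37C; corrected splicing was scored as total peak GFP intensity per well (488 nm excitation, 500-520 nm emission).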

A short description of test [15]: Confirmation and Secondary Assay for Modulators of Hemoglobin Beta Chain Splicing at IVS2 705 locus (AID 930).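 Also: HeLa cells stably expressing the EGFP-705 splicing reporter; % of control where 0% means no effect.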 In short, it runs like this:
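HeLa cells stably carrying EGFP interrupted by mutant beta-globin IVS2-705 intron (CMV-driven) were seeded at 500 cells/well, treated next day with compound for 2 days at 37C; corrected splicing restores EGFP, read as total peak GFP intensity per well.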

Where [16] appears, read: measured here: cell count channel max response.
The mark [17] stands for this setting: measured here: lipid channel max response.
Where [18] appears, read: at 12.8 µM (top of the series), parasite line A.
[19] abbreviates: at 12.8 µM (top of the series), parasite line B.
The mark [20] stands for this setting: at 28.7 µM (top of the series), parasite line A.
[21] abbreviates: at 28.7 µM (top of the series), parasite line B.

Results filed as inconclusive are left out. Active and inactive are the calls of the source. Unless noted, calls follow the shape of the dose curve; as a rule, active = well fitted curve in the direction sought with a large enough effect; inconclusive = small, poorly fitted or top-dose-only effect, or another doubt; inactive = no such curve, though single readings can be large; an effect the other way counts as inactive or inconclusive.

Chain of Luciferin 4-monooxygenase (Photinus pyralis) (P08659 whole entry, looked up): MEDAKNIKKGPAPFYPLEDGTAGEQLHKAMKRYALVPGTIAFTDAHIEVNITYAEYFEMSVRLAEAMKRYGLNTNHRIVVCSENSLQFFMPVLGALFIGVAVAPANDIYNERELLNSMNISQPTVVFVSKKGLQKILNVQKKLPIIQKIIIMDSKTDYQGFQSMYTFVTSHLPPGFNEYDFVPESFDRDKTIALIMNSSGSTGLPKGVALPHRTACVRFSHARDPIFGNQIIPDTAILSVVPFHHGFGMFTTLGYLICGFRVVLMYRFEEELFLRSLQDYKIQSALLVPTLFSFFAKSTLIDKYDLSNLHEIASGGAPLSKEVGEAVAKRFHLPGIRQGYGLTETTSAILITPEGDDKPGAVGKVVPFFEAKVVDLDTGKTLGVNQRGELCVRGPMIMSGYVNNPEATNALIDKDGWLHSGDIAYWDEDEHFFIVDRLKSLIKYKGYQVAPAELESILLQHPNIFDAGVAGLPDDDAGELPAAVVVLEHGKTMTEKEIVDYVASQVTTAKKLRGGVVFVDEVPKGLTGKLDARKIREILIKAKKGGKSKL
Chain of Cytochrome P450 3A4 (Homo sapiens) (P08684 whole entry, looked up): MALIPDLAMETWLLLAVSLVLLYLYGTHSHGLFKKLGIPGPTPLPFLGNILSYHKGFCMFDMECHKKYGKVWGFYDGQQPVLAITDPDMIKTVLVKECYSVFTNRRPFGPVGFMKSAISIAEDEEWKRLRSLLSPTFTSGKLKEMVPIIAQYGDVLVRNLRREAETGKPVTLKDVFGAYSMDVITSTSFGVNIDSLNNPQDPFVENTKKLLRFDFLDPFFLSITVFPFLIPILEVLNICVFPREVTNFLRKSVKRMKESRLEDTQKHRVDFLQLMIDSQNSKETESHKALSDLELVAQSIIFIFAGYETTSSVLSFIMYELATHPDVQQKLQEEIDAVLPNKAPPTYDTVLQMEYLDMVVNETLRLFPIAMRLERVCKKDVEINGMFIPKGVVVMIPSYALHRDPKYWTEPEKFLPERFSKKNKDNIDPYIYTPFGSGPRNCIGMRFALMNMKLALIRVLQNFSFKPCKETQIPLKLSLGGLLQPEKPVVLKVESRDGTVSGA
Chain of 3',5'-cyclic-AMP phosphodiesterase 4B (Homo sapiens) (Q07343 whole entry, looked up): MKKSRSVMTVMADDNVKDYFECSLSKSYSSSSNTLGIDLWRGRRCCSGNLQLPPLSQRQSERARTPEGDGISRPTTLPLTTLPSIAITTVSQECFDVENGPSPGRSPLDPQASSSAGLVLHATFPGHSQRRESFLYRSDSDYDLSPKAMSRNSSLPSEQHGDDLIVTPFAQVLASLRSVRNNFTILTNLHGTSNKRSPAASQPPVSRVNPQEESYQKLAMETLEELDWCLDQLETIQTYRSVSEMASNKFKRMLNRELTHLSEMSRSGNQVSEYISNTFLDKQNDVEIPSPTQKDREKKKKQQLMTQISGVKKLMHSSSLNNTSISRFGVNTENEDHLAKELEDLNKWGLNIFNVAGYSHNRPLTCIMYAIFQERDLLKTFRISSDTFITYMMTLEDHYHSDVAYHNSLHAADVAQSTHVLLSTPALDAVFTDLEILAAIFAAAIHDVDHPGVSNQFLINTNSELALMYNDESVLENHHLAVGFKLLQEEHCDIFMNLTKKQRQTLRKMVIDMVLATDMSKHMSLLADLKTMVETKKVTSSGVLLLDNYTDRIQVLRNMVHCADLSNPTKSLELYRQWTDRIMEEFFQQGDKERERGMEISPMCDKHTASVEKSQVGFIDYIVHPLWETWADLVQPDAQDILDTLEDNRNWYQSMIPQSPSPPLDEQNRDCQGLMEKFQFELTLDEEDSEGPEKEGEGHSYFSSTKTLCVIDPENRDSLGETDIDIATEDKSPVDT
Chain of Ubiquitin carboxyl-terminal hydrolase 1 (Homo sapiens) (O94782 whole entry, looked up): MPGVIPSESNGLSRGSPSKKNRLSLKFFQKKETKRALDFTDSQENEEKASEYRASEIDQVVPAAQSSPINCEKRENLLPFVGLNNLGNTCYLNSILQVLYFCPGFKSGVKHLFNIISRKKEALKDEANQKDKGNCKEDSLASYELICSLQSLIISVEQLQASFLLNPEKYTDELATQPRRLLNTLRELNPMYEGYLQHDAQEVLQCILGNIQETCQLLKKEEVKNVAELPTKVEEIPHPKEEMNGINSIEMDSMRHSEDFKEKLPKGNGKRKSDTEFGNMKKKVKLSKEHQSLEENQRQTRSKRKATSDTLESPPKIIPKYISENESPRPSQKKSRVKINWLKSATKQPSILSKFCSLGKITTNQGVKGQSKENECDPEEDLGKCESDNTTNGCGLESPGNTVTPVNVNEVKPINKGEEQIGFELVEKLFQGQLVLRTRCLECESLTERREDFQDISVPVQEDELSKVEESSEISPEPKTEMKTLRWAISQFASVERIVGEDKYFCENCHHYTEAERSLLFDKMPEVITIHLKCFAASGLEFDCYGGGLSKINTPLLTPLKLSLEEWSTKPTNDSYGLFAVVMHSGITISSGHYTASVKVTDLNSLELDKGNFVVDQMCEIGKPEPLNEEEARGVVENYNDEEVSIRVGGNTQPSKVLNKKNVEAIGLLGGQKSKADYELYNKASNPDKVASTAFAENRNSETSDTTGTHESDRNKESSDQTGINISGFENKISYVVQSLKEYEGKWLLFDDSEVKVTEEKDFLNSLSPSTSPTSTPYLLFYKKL
Chain of Glucocorticoid receptor (Homo sapiens) (P04150 whole entry, looked up, the tested form may be a part): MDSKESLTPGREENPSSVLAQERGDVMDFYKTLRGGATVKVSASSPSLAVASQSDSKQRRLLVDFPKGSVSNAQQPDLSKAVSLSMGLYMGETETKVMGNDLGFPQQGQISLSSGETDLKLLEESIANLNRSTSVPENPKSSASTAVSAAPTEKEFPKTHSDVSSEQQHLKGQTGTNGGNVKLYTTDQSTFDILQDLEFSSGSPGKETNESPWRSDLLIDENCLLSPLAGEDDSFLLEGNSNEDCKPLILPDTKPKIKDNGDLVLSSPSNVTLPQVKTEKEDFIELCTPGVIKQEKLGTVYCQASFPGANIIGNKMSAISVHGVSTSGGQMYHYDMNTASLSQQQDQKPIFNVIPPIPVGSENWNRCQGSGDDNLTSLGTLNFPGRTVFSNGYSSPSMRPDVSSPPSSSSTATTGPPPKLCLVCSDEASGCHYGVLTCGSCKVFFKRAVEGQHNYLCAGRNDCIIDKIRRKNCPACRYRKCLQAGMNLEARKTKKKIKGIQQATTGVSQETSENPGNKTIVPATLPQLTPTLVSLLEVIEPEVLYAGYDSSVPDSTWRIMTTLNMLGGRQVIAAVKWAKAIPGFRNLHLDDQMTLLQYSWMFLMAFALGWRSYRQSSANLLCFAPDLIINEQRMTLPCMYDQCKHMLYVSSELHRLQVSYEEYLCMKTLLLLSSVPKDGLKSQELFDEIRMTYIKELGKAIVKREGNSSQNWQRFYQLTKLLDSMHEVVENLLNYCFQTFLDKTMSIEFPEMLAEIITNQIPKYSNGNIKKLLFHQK
Chain of Cytochrome P450 1A2 (Homo sapiens) (P05177 whole entry, looked up): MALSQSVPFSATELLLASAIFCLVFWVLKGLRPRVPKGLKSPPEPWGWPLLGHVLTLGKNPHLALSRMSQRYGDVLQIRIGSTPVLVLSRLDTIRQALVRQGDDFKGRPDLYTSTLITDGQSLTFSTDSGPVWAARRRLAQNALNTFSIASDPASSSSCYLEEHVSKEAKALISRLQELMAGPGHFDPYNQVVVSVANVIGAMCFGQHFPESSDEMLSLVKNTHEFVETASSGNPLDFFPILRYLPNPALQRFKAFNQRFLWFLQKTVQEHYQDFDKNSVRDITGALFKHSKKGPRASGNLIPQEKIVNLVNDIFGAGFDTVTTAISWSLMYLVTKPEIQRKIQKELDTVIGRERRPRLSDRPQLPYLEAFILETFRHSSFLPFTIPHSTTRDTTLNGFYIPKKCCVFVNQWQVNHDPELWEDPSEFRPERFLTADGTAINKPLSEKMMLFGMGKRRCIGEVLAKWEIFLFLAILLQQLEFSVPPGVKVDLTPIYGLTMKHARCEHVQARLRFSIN

With `CCN[C@]1(c2cccs2)CCCCC1=O`, the result in test [1], in [3] and in test [6] was inactive. The activity change, negative = inhibition in [2] was -19.9% (inactive); in [8] (at 25.7 µM (top of the series)), 0.601% (inactive). Besides, the Potency in [4] and in test [5] was > 20.6 µM (inactive) each time. Besides, the Potency entry (in test [7]; in test [9]; with ATS189; with DFO2036) was “inactive” each time. The max response in test [8] (setting [16]) was -13.4%; in test [8] (setting [17]), -12.8%. Also, the activity, negative = inhibition was -1.5% (inactive) in test [10] (setting [18]) and -1.41% (inactive) in test [10] (setting [19]).

Consider `CN1[C@@H](C[C@@H](O)c2ccccc2)CCC[C@@H]1C[C@H](O)c1ccccc1`, for which the call in [1], in [3] and in [6] was inactive. In addition, the Potency in test [11] was 5.01 µM (active); in test [4] it was > 20.6 µM (inactive); in [5] it was > 20.6 µM (inactive). Besides, the Potency entry in test [7] and in [12] was “inactive” throughout. For the same molecule, the activity change, negative = inhibition in test [8] (at 25.7 µM (top of the series)) was -1.73% (inactive). Further, the max response in test [8] (setting [16]) came to 3.31%; in test [8] (setting [17]), 0.966%.

`CC[C@H](CO)NC(=O)[C@H]1C=C2c3cccc4[nH]cc(c34)C[C@@H]2N(C)C1`: the call in test [1], in test [3] and in [6] was inactive. Besides, the activity change, negative = inhibition is -13.5% (inactive) in test [2] and 0.62% (inactive) in [8] (at 25.7 µM (top of the series)). Besides, the values for the Potency in [4] and in test [12] were > 20.6 µM (inactive) and 17.8 µM (active), respectively. For the same molecule, the Potency entry in test [7] was “inactive”. Moreover, the max response in test [8] (setting [16]) was 3.2%; in test [8] (setting [17]), 2.54%.

With `CNc1ccc(C(=O)CC(O)CCC(C)C2OC(=O)CC(O)CC(=O)CC(O)CC(O)CC(O)CC(O)CC3(O)CC(O)C(C(=O)OC)C(CC(O[C@@H]4OC(C)C(O)C(N)C4O)/C=C/C=C/C=C/C=C/C=C/C=C/C=C/C2C)O3)cc1` (stereo partly specified), the Potency result (in test [13]; in test [14]; in test [15]; in test [9]; in the test on ATS189; with DFO2036) was “inactive” each time. Moreover, the activity change, negative = inhibition in test [8] (at 57.5 µM (top of the series)) was 9.29% (inactive). Further, the max response was determined as 14.1% in test [8] (setting [16]) and 27.6% in [8] (setting [17]). Moreover, the activity, negative = inhibition in [10] (setting [20]) is 6.26% (inactive); in test [10] (setting [21]), 3.77% (inactive).

Consider `C[C@]1(C(=O)O)CCC[C@]2(C)c3cc(O)ccc3CC[C@@H]12`, for which the Potency entry in test [13] and in [12] was “inactive” in each case. For the same molecule, in test [8] (at 57.5 µM (top of the series)), the activity change, negative = inhibition was -6.36% (inactive). In addition, the max response in test [8] (setting [16]) was -21.1%; in test [8] (setting [17]), -24.8%.

As to `O=C1CCCC2[C@@H]3CCCN4CCC[C@@H](CN12)C34` (stereo partly specified), the Potency entry in test [13] and in test [12] was “inactive” throughout. In test [8] (at 57.5 µM (top of the series)), the activity change, negative = inhibition is 4.15% (inactive). Moreover, the max response in test [8] (setting [16]) is 4.45%; in test [8] (setting [17]), 7.09%.

As for `COc1cc2c(cc1OC)[C@@]13CCN4CC5=CCOC6CC(=O)N2C1[C@H]6[C@@H]5C[C@@H]43` (stereo partly specified), the Potency entry (in test [13]; in test [14]; in test [15]; in test [12]; in [9]; in the test with ATS189) was “inactive” in each case. The Potency result in the test on DFO2036 is “inactive”. The activity change, negative = inhibition in test [8] (at 57.5 µM (top of the series)) was 14% (inactive). For the same molecule, the max response is 9.29% in test [8] (setting [16]) and 26.2% in test [8] (setting [17]). The activity, negative = inhibition is -1.63% (inactive) in test [10] (setting [20]) and 1.63% (inactive) in test [10] (setting [21]).

Consider `O=c1ccc2cc(O[C@H]3O[C@@H](CO)[C@@H](O)[C@@H](O)[C@@H]3O)c(O)cc2o1`, for which the Potency in test [4] was > 20.6 µM (inactive). Moreover, the molecule was classed as inactive in [6]. Also, the Potency entry (in [7]; in [12]; in [9]; in the test with ATS189; with DFO2036) was “inactive” in each case. For the same molecule, the activity change, negative = inhibition in test [8] (at 25.7 µM (top of the series)) is -1.03% (inactive). Further, the max response in test [8] (setting [16]) turned out to be 1.01%; in test [8] (setting [17]), 0.833%. Also, the activity, negative = inhibition was 3.87% (inactive) in test [10] (setting [18]) and -4.9% (inactive) in test [10] (setting [19]).
